Source: PubChem BioAssay (National Center for Advancing Translational Sciences (NCATS))
Rab9 promoter act = activates the Rab9 promoter; Huh7 Rab9 promoter-luciferase reporter, luminescence, 24 h; Potency, µM (highest dose often 9.22 µM), usual class: activators; actives 2.8% (n = 320,000); further: nearly all actives have a fitted effect of over 60% in size
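Cells were plated at 1500 per well in reduced-serum medium with 10% FBS and left 2 h. Compound in DMSO was then added for 24 h at 37 °C. Reporter signal was read by luminescence after 10 min with luciferase detection reagent.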
NPC1 promoter act = activates the NPC1 promoter; actives 2.4% (n = 320,000); Potency, µM (highest dose often 9.22 µM), usual class: activators; Huh7 NPC1 promoter luciferase reporter, 24 h; further: nearly all actives have a fitted effect of over 60% in size
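Quantitative HTS used a cell-based reporter: Huh7 cells stably bearing the NPC1 promoter upstream of luciferase were treated with compounds for 24 h, and promoter activation was read as luminescence.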
FLuc counter = firefly luciferase modulation, counter-screen for miR-21 project. Potency, µM (top dose mostly 57.5 µM), most hits filed as inhibitors. purified FLuc, Km substrates, luminescence inhibition. actives 6.9% (n = 360,000); further: nearly all actives have a fitted effect of over 55% in size
Target sequence (P08659 whole entry, looked up): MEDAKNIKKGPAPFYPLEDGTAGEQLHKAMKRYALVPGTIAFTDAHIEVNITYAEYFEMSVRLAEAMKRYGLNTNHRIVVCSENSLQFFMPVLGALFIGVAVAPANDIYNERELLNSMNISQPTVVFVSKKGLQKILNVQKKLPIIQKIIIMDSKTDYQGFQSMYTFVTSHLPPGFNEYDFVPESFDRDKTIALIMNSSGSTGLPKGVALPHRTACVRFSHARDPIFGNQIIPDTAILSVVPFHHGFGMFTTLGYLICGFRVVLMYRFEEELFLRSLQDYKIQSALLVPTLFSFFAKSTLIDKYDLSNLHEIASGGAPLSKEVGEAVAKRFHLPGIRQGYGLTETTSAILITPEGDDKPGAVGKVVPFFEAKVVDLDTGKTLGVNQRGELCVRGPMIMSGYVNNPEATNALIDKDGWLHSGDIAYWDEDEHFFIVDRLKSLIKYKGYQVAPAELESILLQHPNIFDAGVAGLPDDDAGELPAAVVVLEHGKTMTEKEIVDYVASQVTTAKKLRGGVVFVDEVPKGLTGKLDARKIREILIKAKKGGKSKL
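Biochemical qHTS of compounds, final roughly 60 µM downward over six points, against 10 nM purified firefly luciferase using Km concentrations of substrates (10 uM D-luciferin, 10 uM ATP) in Tris acetate pH 7.5 buffer; luminescence output.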
SMN2 splice up = enhancers of SMN2 splice variant expression; HEK293 SMN2-luciferase splicing reporter, luminescence, 30-36 h; Potency, µM (doses to about 46.1 µM), hits mostly activators; actives 2.8% (n = 210,000); further: nearly all actives have a fitted effect of over 55% in size
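HEK293 cells carry an SMN2 minigene-luciferase reporter in which exon 7 inclusion puts luciferase in frame. Cells were seeded at 2000 cells/well, attached for 10-12 hours, then exposed to compounds for 30-36 hours at 37C before ONE-Glo luminescence.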
ELG1 genotoxic = induces genotoxicity in HEK293T cells with luciferase-tagged ELG1 | AID 504466 | actives 1.3% (n = 330,000) | HEK293T ELG1-luciferase reporter, luminescence, 16 h | Potency, µM (titrated, usually from 46 µM), actives largely listed as activators; further: nearly all actives have a fitted effect of over 60% in size
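HEK293T cells expressing luciferase-tagged ELG1 were exposed to compound or DMSO vehicle for 16 hr at 37 °C and 5% CO2. Luciferase activity was then measured with ONE-Glo after 30 min at room temperature.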
KinaseGlo FLuc = counter-screen: inhibitors of Kinase-Glo firefly luciferase; Q27757; Kinase-Glo luciferase, ATP luminescence, 8 min; Potency, µM (series often up to 38.3 µM), hits mostly inhibitors; actives 0.28% (n = 200,000); AID 1379; further: nearly all actives have a fitted effect of over 60% in size
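Luminescence was the read-out, taken after 8-minute incubation at ambient temperature. Luciferase turned over luciferin with 10 uM ATP in imidazole pH 7.2 buffer containing KCl, MgCl2, Tween 20 and BSA.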
Of the large screens only hits and unclear results are named; the others gave an inactive call. Sampled rows, rich in hits. Any-hit rate of the full collection: about 7.5%. The call rests on the fitted dose curve; in most records, active means well fitted curve in the direction sought with a large enough effect; inconclusive means small, poorly fitted or top-dose-only effect, or another doubt; inactive means no such curve, though single readings can be large; an effect the other way counts as inactive or inconclusive.

Clc1cccc(/C=N\Nc2nccs2)c1	Rab9 promoter act inconclusive, NPC1 promoter act inconclusive, FLuc counter 13µM, ELG1 genotoxic 21µM
COc1ccc(C(C)=O)cc1CC(C(=O)c1ccc(Br)cc1)N(C)C (stereo unspecified)	none
O=C(Oc1ccc2ccccc2c1Cl)N1CCCC1	Rab9 promoter act 2µM, NPC1 promoter act 2.82µM, FLuc counter 12µM, SMN2 splice up 12.6µM, ELG1 genotoxic 2.06µM
COc1cc(C(C)=O)ccc1OCc1cc(C(=O)N(C)CCC2CCCCO2)no1 (stereo unspecified)	Rab9 promoter act 1.58µM, NPC1 promoter act 2.24µM, FLuc counter 6.75µM, ELG1 genotoxic inconclusive (no result: SMN2 splice up, KinaseGlo FLuc)
CN1CCN(c2ccc3nc(-c4ccc5nc(-c6ccc(O)cc6)[nH]c5c4)[nH]c3c2)CC1	SMN2 splice up inconclusive (no result: Rab9 promoter act, NPC1 promoter act, FLuc counter, ELG1 genotoxic)
Cc1cccc(-n2c(=S)[nH]c3ccccc3c2=O)n1	none
C[n+]1c2ccccc2nc2ccc(NCCO)cc21	FLuc counter 19µM (no result: SMN2 splice up, KinaseGlo FLuc)
O=c1c2ccccc2[nH]c(=S)n1-c1ccc2c(c1)OCCO2	Rab9 promoter act inconclusive, NPC1 promoter act inconclusive, FLuc counter 11µM (no result: SMN2 splice up, KinaseGlo FLuc)
O=C(Nc1ccc(Cl)c(Cl)c1)c1ccco1	Rab9 promoter act inconclusive, NPC1 promoter act inconclusive, FLuc counter 21µM, ELG1 genotoxic inconclusive (no result: SMN2 splice up, KinaseGlo FLuc)
COc1cc(/C=C2\C(=O)NC(=O)N(c3ccccc3)C2=O)cc(OC)c1O	FLuc counter 21.3µM
O=C1NC(=O)N(c2ccccc2)C(=O)/C1=C/C=C/c1ccco1	FLuc counter inconclusive (no result: SMN2 splice up, KinaseGlo FLuc)
CNc1ccc2nc3ccccc3[n+](C)c2c1	FLuc counter 17µM (no result: SMN2 splice up, KinaseGlo FLuc)
CN(C)C(Cc1ccccc1)C(=O)c1c[nH]c2ccccc12 (stereo unspecified)	FLuc counter 24µM (no result: SMN2 splice up, KinaseGlo FLuc)
CN(C)c1ccc(C(=O)c2ccc(N(C)C)cc2)cc1	FLuc counter 13.5µM, ELG1 genotoxic 23.1µM
CCOc1ccccc1Oc1coc2cc(OC(=O)c3ccco3)ccc2c1=O	FLuc counter 15µM, SMN2 splice up inconclusive
O=C(Oc1c(Cl)cc(Cl)c2ccccc12)N1CCCCC1	FLuc counter inconclusive, ELG1 genotoxic inconclusive
COC(=O)c1c(C)ccc2c(O)c3c(cc12)C(=O)c1c2c(cc(O)c1C3=O)[C@@]1(C)O[C@@](C)(O2)[C@@H](O)[C@H](N(C)C)[C@H]1O	none (no result: Rab9 promoter act, NPC1 promoter act, FLuc counter, ELG1 genotoxic)
COc1cc2c(cc1OC)[C@@]13CCN4CC5=CCO[C@H](CC(=O)O)[C@@H]([C@H]1N2)[C@H]5C[C@H]43	none (no result: Rab9 promoter act, NPC1 promoter act, FLuc counter, ELG1 genotoxic)
NC[C@@H](Cc1ccccc1)P(=O)(O)O	none (no result: Rab9 promoter act, NPC1 promoter act, FLuc counter, ELG1 genotoxic)
Nc1ccc(Cl)cc1N	SMN2 splice up 7.1µM (no result: Rab9 promoter act, NPC1 promoter act, FLuc counter, ELG1 genotoxic, KinaseGlo FLuc)
c1cc(CCN2CCCCC2)ccn1	none (no result: Rab9 promoter act, NPC1 promoter act, FLuc counter, ELG1 genotoxic)
NS(=O)(=O)C[C-]1C=C[CH]([Sb-]([Cl])([Cl])([Cl])([Cl])[Cl])C=C1.c1ccncc1 (stereo unspecified)	none (no result: Rab9 promoter act, NPC1 promoter act, FLuc counter, ELG1 genotoxic)
O=C1NC(=S)N(C2CC2)C(=O)/C1=C/c1ccc2c(c1)CCN2CCCCl	FLuc counter 19µM, ELG1 genotoxic inconclusive
COc1cccc(-n2nc(C(=O)N3CCC4(CC3)OCCO4)c3ccccc3c2=O)c1	none
O=C(N/N=C/c1c(O)n(-c2ccccc2)c(=S)[nH]c1=O)c1ccccc1	FLuc counter inconclusive (no result: SMN2 splice up, KinaseGlo FLuc)
OCCNc1c2c(nc3ccccc13)CCCC2	none
Nc1cc(Cl)ccc1Cl	none (no result: Rab9 promoter act, NPC1 promoter act, FLuc counter, ELG1 genotoxic, KinaseGlo FLuc)
CCCCC(=O)Cl	none (no result: Rab9 promoter act, NPC1 promoter act, FLuc counter, ELG1 genotoxic, KinaseGlo FLuc)
C[C@H]1COC2=C1C(=O)C(=O)c1c2ccc2c1CCCC2(C)C	FLuc counter 21.3µM (no result: SMN2 splice up, KinaseGlo FLuc)
O=C(Nc1ccc(OC(=O)N2CCCCC2)cc1)N1CCOCC1	none (no result: SMN2 splice up)
CC(=O)OC1=CC2=CC[C@H]3[C@H]4CCC(=O)[C@@]4(C)CC(=O)[C@]3(S)[C@]2(C)CC1	none (no result: Rab9 promoter act, NPC1 promoter act, FLuc counter, ELG1 genotoxic)
C=CCNC(=S)Nc1ccc(OC(=O)Nc2ccc(Cl)c(Cl)c2)cc1	none (no result: SMN2 splice up, KinaseGlo FLuc)
Clc1ccccc1Nc1ncnc(-n2cccc2)n1	Rab9 promoter act 3.55µM, NPC1 promoter act 2.82µM, FLuc counter 7.57µM, SMN2 splice up inconclusive, ELG1 genotoxic inconclusive
CC(=O)O[C@H]1CC[C@H]2[C@@H]3CCC4=C[C@@H](C5SCCS5)[C@H](OC(C)=O)C[C@]4(C)[C@H]3CC[C@@]12C	none (no result: Rab9 promoter act, NPC1 promoter act, FLuc counter, ELG1 genotoxic)
CN(C)C(=O)Oc1ccc(Cl)c2ccccc12	Rab9 promoter act inconclusive, NPC1 promoter act 4.47µM
CN(C(=O)Oc1ccc(Cl)c2cccnc12)c1ccccc1	none
Oc1cccc(/C=N/NP(=S)(c2ccccc2)c2ccccc2)c1	FLuc counter 24µM
CN(C)c1ccccc1	none (no result: Rab9 promoter act, NPC1 promoter act, FLuc counter, ELG1 genotoxic, KinaseGlo FLuc)
